PubChem BioAssay (NCI)
This is part of a sample that, as a whole, favours compounds with a hit. Of some 83,000 tested, about 20% had one in any assay.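 96-well plates, one dose, 48 hours. Percent growth reported; active if below 10.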 Values without a mark were called inactive.

Tested on: KM12 colon
Assay: NCI-60 one-dose screen, 48 h (100 = growth as untreated, 0 = no growth, -100 = all killed)
Conditions: 10 µM unless noted

SMILES	growth
CCS(=O)(=O)OCCCl	115%
COc1ccc(-c2csc(NC(=O)c3cc(O)c(O)c(O)c3)n2)cc1	84.8%
CCCc1cc(=O)n2c(C(=O)Nc3ccccc3OC)c(C(=O)Nc3ccc(F)cc3)sc2n1	76.6% [30 µM]
COc1cc(C2=NN(C(C)=O)C(c3ccc(OC(C)=O)cc3OC(C)=O)O2)c(OC(C)=O)c2ccccc12 (centres undefined)	22.3%
